Sampled rows, rich in hits. Any-hit rate of the full collection: about 7.1%.
MCF10A rereplic: DNA re-replication induction in MCF 10a cells. MCF 10A DNA re-replication, Hoechst nuclear intensity, 48 h. Potency, µM (titrated, usually from 46.1 µM), hits mostly activators. 350,000 compounds, 2.9% hits; further: nearly all actives have a fitted effect of over 50% in size
SW480 rereplic: induces DNA re-replication in SW480 colon adenocarcinoma cells | SW480 DNA re-replication, Hoechst DNA content imaging, 48 h | Potency, µM (titrated, usually from 46.1 µM), actives largely listed as activators | 340,000 compounds, 1.8% hits | AID 624297; further: nearly all actives have a fitted effect of over 55% in size
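Compounds, transferred as 23 nL by pin tool, were incubated with cells for 48 hr; DNA content per nucleus was then quantified by Hoechst staining and fluorescence plate imaging.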
S2 tox: viability counter-screen for ATXN expression inhibitors | AID 651635 | Potency, µM (top dose mostly 56.7 µM), usual class: cytotoxic | S2 cells (HEK-293 line with an ATXN2-luciferase reporter) viability, CellTiter-Fluor protease fluorescence, 24 h | 400,000 compounds, 0.49% hits; further: nearly all actives have a fitted effect of over 40% in size
IL-1B inflam inh: blocks inflammasome-driven IL-1 beta release. THP-1 LPS/ATP IL-1B secretion, AlphaLISA, 16 h; hits give low values. activity change, % at 57.5 µM. 360,000 compounds, 4.7% hits. AID 743279; in the data active means activity change below about -50%; inconclusive means mostly about -30% to -49%
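Secreted IL-1B measured by AlphaLISA bead assay after 16 h compound exposure of THP-1 cells; compounds (final up to 57.5 uM) added 1 h before LPS (250 ng/mL) and ATP (1.25 mM) stimulation; lower signal means less secretion.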
PINK1 expr mod: modulators of PINK1 expression; PINK1 immunofluorescence, high-content cytometry, 24 h; Potency, µM (series often up to 76.6 µM), actives largely listed as activators; 410,000 compounds, 0.2% hits; active means well fitted activation curve with a large enough effect; inconclusive means small, poorly fitted or top-dose-only effect; cell line not stated here; further: nearly all actives have a fitted effect of over 65% in size
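Stable cell line, 250 cells/well, 12 h attachment; compounds pinned at 5 concentrations, 24 h; CCCP control. Fixed with nuclear dye, primary antibodies 12 h at 10 degrees C, secondary plus cell stain; laser-scanning cytometer read.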
ATXN2 expr inh: reduces ATXN2 reporter expression in HEK-293 cells; 360,000 compounds, 0.72% hits; Potency, µM (highest dose often 57 µM), most hits filed as inhibitors; HEK-293 ATXN2-luciferase reporter, luminescence, 24 h; further: nearly all actives have a fitted effect of over 55% in size
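ATXN2-luciferase reporter cells (luciferase flanked by upstream and downstream ATXN2 gene portions) were treated 24 h at 37 °C with compounds at up to 57 uM. SteadyGlo luminescence gave expression; GF-AFC fluorescence gave viability.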
Of the large screens only hits and unclear results are named; the others gave an inactive call; ! = a repeat was not active. Unless noted, the call rests on the fitted dose curve; in most records, active means well fitted curve in the direction sought with a large enough effect; inconclusive means small, poorly fitted or top-dose-only effect, or another doubt; inactive means no such curve, though single readings can be large; an effect the other way counts as inactive or inconclusive.

CCOc1ccc(CCN2C(=O)C(=O)N([C@@H](CC(C)C)CN3CCC[C@@H]3CN3C(=O)C(=O)NC[C@@H]3Cc3ccccc3)C[C@@H]2Cc2ccc(O)cc2)cc1	MCF10A rereplic inconclusive, S2 tox inconclusive, IL-1B inflam inh -52
Cc1ccc(OCCSc2nc(NC(C)C)nc(NC(C)C)n2)cc1	MCF10A rereplic 13µM, S2 tox inconclusive
Cc1ccc2c(c1)C1CN(C)CCC1N2S(=O)(=O)c1ccccc1F (centres undefined)	IL-1B inflam inh -51
C=CCC[C@H](Cc1ccc(F)cc1)C(=O)OC[C@H](Cc1c[nH]c2ccccc12)NC(=O)[C@H](CC=C)CC(=O)NCCO	MCF10A rereplic inconclusive, S2 tox inconclusive, IL-1B inflam inh inconclusive, ATXN2 expr inh inconclusive
COc1ccc(N2CCN(c3ccc(-c4nc(-c5ccccc5C)no4)cc3[N+](=O)[O-])CC2)cc1	none (no result: MCF10A rereplic, SW480 rereplic, IL-1B inflam inh)
CN(C)CC/C=C1\c2cc(Cl)ccc2Sc2cc(F)c(F)cc21	MCF10A rereplic inconclusive
Cc1ccc(NC(=O)Cn2nc(C)c3nn(-c4ccc(Cl)cc4)c(C)c3c2=O)cc1C	none (no result: MCF10A rereplic, SW480 rereplic, S2 tox, IL-1B inflam inh, ATXN2 expr inh)
O=P(O)(O)OC(Cn1cncn1)(Cn1cncn1)c1ccc(F)cc1F	none (no result: MCF10A rereplic, SW480 rereplic, IL-1B inflam inh, PINK1 expr mod, ATXN2 expr inh)
O=C(CC1(O)C(=O)N(Cc2ccccc2)c2ccc(Br)cc21)c1ccccc1 (centres undefined)	S2 tox inconclusive, ATXN2 expr inh inconclusive (no result: MCF10A rereplic, SW480 rereplic, IL-1B inflam inh)
COc1ccc2[nH]c(O)c(N=O)c2c1	none
C=CCN(CC=C)c1cnn(-c2nc3ccccc3[nH]2)c(=O)c1Cl	IL-1B inflam inh inconclusive
Cc1c(NC(=O)[C@@H](NC(=O)c2ccc(Cl)c([N+](=O)[O-])c2)C(C)C)c(=O)n(-c2ccccc2)n1C	IL-1B inflam inh -93.6
CCCC(=O)NC(c1cccs1)c1cc(Cl)c2cccnc2c1O (centres undefined)	SW480 rereplic 1.3µM
COC(=O)C(Cc1c[nH]c2ccccc12)NC(C)=O (centres undefined)	none
CCNC(=S)Nc1scc(-c2ccccc2)c1C(=O)OCC	MCF10A rereplic inconclusive
CN1CCN(C(=O)c2ccc(Cl)cc2)CC1	none
CCOc1cc(/C=N/O)cc(Br)c1OCC	MCF10A rereplic inconclusive
COc1cc(NC(=O)c2c(C)oc3ncnc(N4CCCCC4)c23)cc(OC)c1	none (no result: MCF10A rereplic, SW480 rereplic, S2 tox, IL-1B inflam inh, ATXN2 expr inh)
CC1CCc2nc(/C(C#N)=C/c3ccncc3)sc2C1 (centres undefined)	MCF10A rereplic inconclusive, SW480 rereplic 7.3µM (no result: S2 tox)
CCOC(=O)CNc1nc(Cl)nc(N2CCCCC2)n1	none (no result: ATXN2 expr inh)
CC1CCc2c(c3ccccc3n2C(=O)CCl)C1 (centres undefined)	MCF10A rereplic 18.4µM, IL-1B inflam inh -59.9
COc1ccc(-c2ccc3c(c2)O[C@H](CN(C)C(=O)Nc2ccccc2F)[C@@H](C)CN([C@H](C)CO)S3(=O)=O)cc1	none (no result: MCF10A rereplic, SW480 rereplic)
O=S(=O)(CS(=O)(=O)c1ccc(Cl)cc1)c1ccc(Cl)cc1	MCF10A rereplic 21µM (no result: IL-1B inflam inh)
CCN1CCN(Cc2ccc(NC(=O)c3cc(NC(=O)c4cc(C)on4)cc(OC)c3)cc2C(F)(F)F)CC1	SW480 rereplic inconclusive, S2 tox inconclusive, IL-1B inflam inh -82.7!, ATXN2 expr inh inconclusive
Cc1ccc(S(=O)(=O)c2cn(Cc3ccccc3F)c3cc4c(cc3c2=O)OCO4)cc1	none (no result: MCF10A rereplic, SW480 rereplic, IL-1B inflam inh)
COc1ccc(C(=O)c2cc([N+](=O)[O-])ccc2N2CCOCC2)cc1	MCF10A rereplic inconclusive, SW480 rereplic 0.37µM, S2 tox inconclusive
COc1ccc(NCc2cc3cc4c(cc3n(CC(=O)Nc3ccc(F)cc3)c2=O)OCCO4)cc1	S2 tox inconclusive (no result: MCF10A rereplic, SW480 rereplic, IL-1B inflam inh)
O=C1/C(=C/c2ccc(O)cc2)SC(=S)N1Cc1cccnc1	PINK1 expr mod 35.5µM
COC(=O)c1sc(-c2ccc(C(C)(C)C)cc2)cc1NC(=O)CSCC(=O)O	MCF10A rereplic 15µM
CCOC(=O)c1c(-c2ccccc2)nnn1-c1nc(OCC)nc(N2CCCCC2)n1	MCF10A rereplic 15µM, ATXN2 expr inh inconclusive (no result: S2 tox)
COC(=O)[C@@H]1CCCN1C(=O)c1c(OC)cc(=O)n2c1CCN(Cc1ccc3c(c1)CCO3)CC2	none (no result: MCF10A rereplic, SW480 rereplic, IL-1B inflam inh, ATXN2 expr inh)
CC(C)(C)c1cc(NC(=O)c2cccs2)no1	SW480 rereplic inconclusive, IL-1B inflam inh -51
